Outcome and AC50 data for twelve molecules are collected here from PubChem BioAssay (EPA / NIEHS).

Inconclusive results are not listed. A structure can be active in one record and inactive in another. The source made the active and inactive calls. How the source made its calls, unless noted: active means hit-call score of the fitted dose curve at least 0.9, where 1 is the maximum; inactive means score below 0.9.

Read-out in test [1]: E-selectin (Homo sapiens) (UniProt P16581)
The test is described as follows: BSK_SAg_Eselectin: BioMAP Diversity Plus: SAg Assay for Eselectin Biomarker Activity (AID 2283091). The settings on record: primary human HUVEC with PBMC; actives raise or lower the signal. In short, it runs like this:
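Co-culture: HUVEC + PBMC. Dose compound; 24 h. ELISA for E-selectin. Bidirectional fit vs DMSO.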

Read-out in test [2]: Monokine induced gamma interferon (MIG), CXCL9 (gene 4283)
The test is described as follows: BSK_SAg_MIG: BioMAP Diversity Plus: SAg Assay for Monokine induced gamma interferon (MIG) Biomarker Activity (AID 2283092). The settings on record: primary human HUVEC with PBMC; actives raise or lower the signal. In short, it runs like this: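 Values reflect bidirectional fitting of ELISA-measured MIG against DMSO vehicle, taken 24 h after dosing of a co-culture of human umbilical vein endothelial cells and peripheral blood mononuclear cells.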

Test [3] in a line: BSK_SAg_PBMCCytotoxicity: PBMC Cytotoxicity Assessment in the BioMAP Diversity Plus: SAg Assay (AID 2283093).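 Further: PBMC viability measured as Alamar Blue reduction fluorescence at 546/580 nm; fitted both ways against DMSO so a hit may be loss or gain of signal.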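 On AC50: PBMC superantigen activated with SEB plus TSST-1 one hour after compound addition.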 The settings on record: primary human HUVEC with PBMC. In short, it runs like this:
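HUVEC/PBMC co-culture; PBMC exposed to chemical 1 h before SEB and TSST-1 activation (20 ng/mL each), incubated 90 h, then Alamar Blue 6 h, fluorescence 546/580 nm. Bidirectional fit versus DMSO baseline.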

Read-out in test [4]: Interleukin-8 (IL8), CXCL8 (gene 3576)
The test is described as follows: BSK_SAg_IL8: BioMAP Diversity Plus: SAg Assay for Interleukin-8 (IL8) Biomarker Activity (AID 2283094). Particulars: primary human HUVEC with PBMC; actives raise or lower the signal. In short, it runs like this: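 In this co-culture of human umbilical vein endothelium with peripheral blood mononuclear cells, IL-8 is assayed by ELISA at 24 h. DMSO serves as baseline for bidirectional curve fitting.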

A short description of test [5]: BSK_SAg_Proliferation: Cell Proliferation Assessment in the BioMAP Diversity Plus: SAg Assay (AID 2283095).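 Further: relative cell number as total protein by SRB absorbance in sub-confluent culture.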 The settings on record: primary human HUVEC with PBMC. In short, it runs like this: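 Readout is SRB-stained protein (560 nm) in a primary human HUVEC and PBMC co-culture; sub-confluent cultures are read at 96 h. Activity is fitted bidirectionally using DMSO as baseline.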

Test [6] in a line: BSK_SAg_SRB: Viability Assessment in the BioMAP Diversity Plus: SAg Assay (AID 2283096).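 Further: cells read one day after compound addition; hits may be either gain or loss of signal compared with DMSO.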 The settings on record: primary human HUVEC with PBMC. In short, it runs like this: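 Human umbilical vein endothelial cells co-cultured with PBMC, read 24 h after compound dosing. Total protein measured by sulforhodamine B staining (0.1% SRB after 10% TCA fixation, absorbance 560 nm); bidirectional fit versus DMSO baseline.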

Read-out in test [7]: Monocyte Chemoattractant Protein-1 (MCP1), CCL2 (gene 6347)
The test is described as follows: BSK_SAg_MCP1: BioMAP Diversity Plus: SAg Assay for Monocyte Chemoattractant Protein-1 (MCP1) Biomarker Activity (AID 2283090). Particulars: primary human HUVEC with PBMC; actives raise or lower the signal. In short, it runs like this: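 MCP-1 levels in the endothelial–PBMC SAg co-culture were quantified by ELISA at 24 h post-dosing; both increases and decreases versus DMSO scored. Cytotoxicity monitored by SRB total protein in parallel cultures.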

The target of test [8] is Cytochrome P450 3A4 (Homo sapiens) (UniProt P08684). The test is described as follows: NVS_ADME_hCYP3A4: NovaScreen (NVS) CYP450-related Enzyme Activity (ADME) Assay for human CYP3A4 (AID 2283110; active means hit-call score of the fitted dose curve at least 0.9, where 1 is the maximum). In short, it runs like this:
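Cell-free recombinant enzyme expressed in insect cells; fluorescent substrate turnover read after 0.33 h, acetonitrile as negative control. Primary screen in duplicate at 10 uM, actives then tested in concentration series.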

Test [9] addresses human Beta-secretase (BACE), BACE1 (gene 23621) (UniProt P56817). The test is described as follows: NVS_ENZ_hBACE: NovaScreen (NVS) Enzymatic Assay for human Beta-secretase (BACE) (AID 2283140; active means hit-call score of the fitted dose curve at least 0.9, where 1 is the maximum;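 further: hits are inhibitors that reduce fluorescent substrate signal versus DMSO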). In short, it runs like this: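 Recombinant BACE1 (SF9 extract) incubated with compound and fluorescent substrate, 1 h. Plates carried positive and DMSO negative controls. Initial single dose 25 uM, duplicate; confirmation by concentration series.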

The target of test [10] is human Ephrin type-A Receptor 1 (EphA1), EPHA1 (gene 2041) (UniProt P21709). Briefly: NVS_ENZ_hEphA1: NovaScreen (NVS) Enzymatic Assay for human Ephrin type-A Receptor 1 (EphA1) (AID 2283158; active means hit-call score of the fitted dose curve at least 0.9, where 1 is the maximum;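 further: activity is signal loss versus DMSO meaning EphA1 kinase inhibition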). In short, it runs like this: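 Chemicals first tested in duplicate at 25 uM against recombinant EphA1 with a fluorescent substrate; those passing threshold went to singleton dose-response topping at 50 uM. Activity read 1 h later as mobility-shift fluorescence, loss of signal relative to DMSO.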

Test [11] has as its target Cytochrome P450 2C19 (Homo sapiens) (UniProt P33261). Briefly: NVS_ADME_hCYP2C19: NovaScreen (NVS) CYP450-related Enzyme Activity (ADME) Assay for human CYP2C19 (AID 2283113; active means hit-call score of the fitted dose curve at least 0.9, where 1 is the maximum;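 further: potency for inhibition seen as loss of fluorescent signal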). In short, it runs like this:
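Fluorescence intensity was measured 1 hour after chemicals were added to insect-cell-derived recombinant CYP2C19 with fluorogenic substrate. Decreased signal versus acetonitrile control was taken as reduced enzyme activity; initial testing used 10 uM in duplicate.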

The target of test [12] is rat CYP2C11, Cyp2c11 (gene 29277) (UniProt P08683). Briefly: NVS_ADME_rCYP2C11: NovaScreen (NVS) CYP450-related Enzyme Activity (ADME) Assay for rat CYP2C11 (AID 2283118; active means hit-call score of the fitted dose curve at least 0.9, where 1 is the maximum). In short, it runs like this:
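Cell-free recombinant rat enzyme with fluorescent substrate; readout 0.33 h after dosing, loss of signal versus acetonitrile control. Initial duplicate single-point at 10 uM; actives rerun in concentration series.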

Test [13] deals with human Caspase 5 (CASP5), CASP5 (gene 838) (UniProt P51878). The test is described as follows: NVS_ENZ_hCASP5: NovaScreen (NVS) Enzymatic Assay for human Caspase 5 (CASP5) (AID 2283137; active means hit-call score of the fitted dose curve at least 0.9, where 1 is the maximum). In short, it runs like this: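 Cell-free protease assay with bacterially expressed CASP5 and a fluorescent substrate, measured at 2 h. Values fitted relative to DMSO as baseline, from concentration-response series topping at 50 uM.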
Chain of human Caspase 5 (CASP5), CASP5 (gene 838) (P51878 whole entry, looked up): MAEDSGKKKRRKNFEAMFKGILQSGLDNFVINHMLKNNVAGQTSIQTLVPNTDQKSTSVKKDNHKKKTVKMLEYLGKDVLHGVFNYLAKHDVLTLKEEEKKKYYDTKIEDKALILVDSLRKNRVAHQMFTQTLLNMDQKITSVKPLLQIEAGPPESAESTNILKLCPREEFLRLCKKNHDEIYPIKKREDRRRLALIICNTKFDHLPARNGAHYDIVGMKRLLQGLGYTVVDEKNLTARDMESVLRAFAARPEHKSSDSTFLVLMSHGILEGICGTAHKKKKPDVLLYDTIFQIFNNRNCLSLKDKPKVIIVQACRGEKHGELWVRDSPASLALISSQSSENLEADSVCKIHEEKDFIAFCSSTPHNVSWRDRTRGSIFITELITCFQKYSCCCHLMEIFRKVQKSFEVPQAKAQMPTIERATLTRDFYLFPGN

Chain of E-selectin (Homo sapiens) (P16581 whole entry, looked up): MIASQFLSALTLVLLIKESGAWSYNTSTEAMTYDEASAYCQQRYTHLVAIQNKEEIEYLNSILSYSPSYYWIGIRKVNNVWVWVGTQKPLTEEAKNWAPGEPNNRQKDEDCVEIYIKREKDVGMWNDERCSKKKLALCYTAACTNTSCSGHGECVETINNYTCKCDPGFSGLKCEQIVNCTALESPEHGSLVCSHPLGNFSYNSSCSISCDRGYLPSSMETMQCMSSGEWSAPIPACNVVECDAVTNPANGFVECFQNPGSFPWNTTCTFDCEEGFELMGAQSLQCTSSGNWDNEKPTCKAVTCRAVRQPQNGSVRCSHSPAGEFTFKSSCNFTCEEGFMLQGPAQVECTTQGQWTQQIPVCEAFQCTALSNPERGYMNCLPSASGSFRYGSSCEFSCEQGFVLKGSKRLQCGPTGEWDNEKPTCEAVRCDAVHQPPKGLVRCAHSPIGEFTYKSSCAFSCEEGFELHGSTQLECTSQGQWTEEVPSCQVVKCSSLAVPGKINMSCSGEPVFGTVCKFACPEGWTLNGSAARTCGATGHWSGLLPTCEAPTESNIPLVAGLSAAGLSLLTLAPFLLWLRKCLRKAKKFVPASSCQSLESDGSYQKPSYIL
Chain of human Ephrin type-A Receptor 1 (EphA1), EPHA1 (gene 2041) (P21709 whole entry, looked up): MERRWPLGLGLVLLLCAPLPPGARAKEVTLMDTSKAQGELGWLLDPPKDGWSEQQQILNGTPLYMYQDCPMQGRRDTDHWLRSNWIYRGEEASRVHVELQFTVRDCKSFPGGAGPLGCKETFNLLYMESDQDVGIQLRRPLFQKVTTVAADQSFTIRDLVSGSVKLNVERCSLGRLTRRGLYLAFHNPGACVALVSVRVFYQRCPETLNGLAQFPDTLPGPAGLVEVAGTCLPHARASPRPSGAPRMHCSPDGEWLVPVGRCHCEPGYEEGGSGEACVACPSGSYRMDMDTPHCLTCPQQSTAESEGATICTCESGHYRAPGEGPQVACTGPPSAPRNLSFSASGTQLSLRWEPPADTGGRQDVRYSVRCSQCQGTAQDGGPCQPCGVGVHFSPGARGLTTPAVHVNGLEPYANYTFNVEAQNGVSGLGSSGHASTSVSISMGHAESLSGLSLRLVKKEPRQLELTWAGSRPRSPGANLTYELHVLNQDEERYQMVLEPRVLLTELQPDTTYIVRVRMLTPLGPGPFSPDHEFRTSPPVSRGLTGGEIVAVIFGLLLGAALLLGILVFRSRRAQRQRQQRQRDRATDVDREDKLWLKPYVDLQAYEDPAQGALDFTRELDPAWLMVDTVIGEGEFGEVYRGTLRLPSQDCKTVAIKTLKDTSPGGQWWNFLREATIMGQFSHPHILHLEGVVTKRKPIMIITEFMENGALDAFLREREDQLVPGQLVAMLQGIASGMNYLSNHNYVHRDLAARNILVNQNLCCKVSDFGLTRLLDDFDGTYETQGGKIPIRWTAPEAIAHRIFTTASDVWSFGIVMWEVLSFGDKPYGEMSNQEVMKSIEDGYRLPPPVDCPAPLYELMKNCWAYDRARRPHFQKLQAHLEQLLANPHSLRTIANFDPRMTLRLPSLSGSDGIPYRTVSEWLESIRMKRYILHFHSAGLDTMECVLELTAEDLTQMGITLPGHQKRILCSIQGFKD
Chain of Cytochrome P450 3A4 (Homo sapiens) (P08684 whole entry, looked up): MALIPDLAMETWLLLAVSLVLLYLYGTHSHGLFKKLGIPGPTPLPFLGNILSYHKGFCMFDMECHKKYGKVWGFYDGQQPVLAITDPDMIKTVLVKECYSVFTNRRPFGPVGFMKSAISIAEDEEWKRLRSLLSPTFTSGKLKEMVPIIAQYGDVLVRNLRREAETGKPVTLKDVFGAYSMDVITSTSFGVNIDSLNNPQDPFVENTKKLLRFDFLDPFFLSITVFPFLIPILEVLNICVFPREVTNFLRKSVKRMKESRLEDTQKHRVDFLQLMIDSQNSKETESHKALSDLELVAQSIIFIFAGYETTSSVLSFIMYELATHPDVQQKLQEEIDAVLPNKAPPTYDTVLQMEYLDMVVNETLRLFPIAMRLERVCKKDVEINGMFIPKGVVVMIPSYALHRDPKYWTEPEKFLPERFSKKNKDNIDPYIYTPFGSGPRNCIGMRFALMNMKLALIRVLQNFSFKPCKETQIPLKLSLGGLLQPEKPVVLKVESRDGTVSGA
Chain of rat CYP2C11, Cyp2c11 (gene 29277) (P08683 whole entry, looked up): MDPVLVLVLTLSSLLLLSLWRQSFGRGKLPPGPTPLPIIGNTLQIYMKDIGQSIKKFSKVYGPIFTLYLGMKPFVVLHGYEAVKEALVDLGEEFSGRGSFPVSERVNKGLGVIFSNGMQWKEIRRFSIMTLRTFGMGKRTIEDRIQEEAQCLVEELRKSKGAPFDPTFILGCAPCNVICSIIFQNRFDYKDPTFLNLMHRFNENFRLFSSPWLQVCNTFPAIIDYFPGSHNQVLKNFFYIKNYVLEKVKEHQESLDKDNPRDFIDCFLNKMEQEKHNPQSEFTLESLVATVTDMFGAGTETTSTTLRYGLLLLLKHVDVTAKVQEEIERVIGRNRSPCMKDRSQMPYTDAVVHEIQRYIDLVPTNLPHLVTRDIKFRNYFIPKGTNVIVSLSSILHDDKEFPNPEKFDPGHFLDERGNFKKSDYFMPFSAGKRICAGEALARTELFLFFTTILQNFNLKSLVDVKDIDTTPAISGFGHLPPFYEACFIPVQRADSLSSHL
Chain of human Beta-secretase (BACE), BACE1 (gene 23621) (P56817 whole entry, looked up): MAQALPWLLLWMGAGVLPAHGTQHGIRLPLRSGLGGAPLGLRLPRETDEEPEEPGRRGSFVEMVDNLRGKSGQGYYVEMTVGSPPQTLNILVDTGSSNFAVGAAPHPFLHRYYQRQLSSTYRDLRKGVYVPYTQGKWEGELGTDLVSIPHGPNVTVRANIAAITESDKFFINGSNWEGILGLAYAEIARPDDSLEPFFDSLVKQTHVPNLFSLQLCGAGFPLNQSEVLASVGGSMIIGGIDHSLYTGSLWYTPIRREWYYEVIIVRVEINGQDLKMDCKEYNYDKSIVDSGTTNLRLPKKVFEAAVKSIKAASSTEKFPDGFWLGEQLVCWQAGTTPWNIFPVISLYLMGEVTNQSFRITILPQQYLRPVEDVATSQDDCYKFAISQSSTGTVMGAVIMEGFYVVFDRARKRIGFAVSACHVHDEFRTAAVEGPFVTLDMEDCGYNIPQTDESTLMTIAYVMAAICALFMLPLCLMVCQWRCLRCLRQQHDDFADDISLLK

In general, AC50 refers to the midpoint of the concentration-response curve, whichever way the signal moves. `CC(c1cc(C(C)(C)C)cc(C(C)(C)C)c1O)c1cc(C(C)(C)C)cc(C(C)(C)C)c1O`: the outcome in [1], in [2], in [3], in [4] and in [6] was inactive. For the same molecule, the AC50 in test [5] was 5.29 µM (active).

Turning to `CC(CCC(=O)O)(c1ccc(O)cc1)c1ccc(O)cc1`, the outcome in [7], in [1], in test [3], in test [4], in test [5] and in test [6] was inactive.

On to `CCOC(=O)C1=NN(c2ccc(Cl)cc2Cl)C(C)(C(=O)OCC)C1` (configuration not stated), for which the result in test [1], in test [2], in test [3], in test [4], in test [5] and in [6] was inactive.

Turning to `Oc1c(Cl)cc(Cl)c(Cl)c1Cl`, the AC50 is 20 µM (active) in [1]; 32.2 µM (active) in test [2]; 0.0683 µM (active) in [3]; 29.9 µM (active) in [4]; 20 µM (active) in [5]; 20 µM (active) in test [6]. For the same molecule, in test [8], the result was inactive.

Take `CCN1CN(CC)CN(CC)C1`: the outcome in test [1], in test [2], in test [3], in test [4] and in test [6] was inactive. Moreover, the AC50 in [5] was 36.3 µM (active).

`CCNc1nc(NC(C)(C)C)nc(OC)n1`: the outcome in test [7], in test [2], in [3], in test [4], in test [5] and in [6] was inactive. Besides, the AC50 in test [1] is 8.44 µM (active).

As for `CC(Cl)COP(=O)(OCC(C)Cl)OCC(C)Cl` (configuration not stated), the result in test [1], in test [2], in test [3], in [4], in test [5] and in test [6] was inactive.

As to `COC(OC)(C(=O)c1ccccc1)c1ccccc1`, the outcome in [7], in test [1], in test [3], in test [4], in [5] and in test [6] was inactive. Besides, in [10], the molecule was called inactive. Moreover, the AC50 in test [9] was 43.1 µM (active).

In the case of `O=C(Oc1ccccc1)c1ccccc1C(=O)Oc1ccccc1`, the outcome in test [1], in test [2], in test [3], in [4], in test [6] and in [10] was inactive. In test [5], the AC50 was 20 µM (active).

Take `c1ccc2c(c1)[nH]c1ccccc12`: the result in test [1], in [2], in test [3], in test [4], in test [5] and in [6] was inactive. For the same molecule, in [4], the AC50 was 2.72 µM (active).

In the case of `C=CC(=O)NCOCCCC`, the result in [7], in test [1], in test [2], in test [3], in [4] and in test [5] was inactive. In addition, the result in test [6] was inactive.

On to `CCOC(=O)C1=NOC(c2ccccc2)(c2ccccc2)C1`, for which the outcome in [7], in [1], in test [3], in [4], in test [5] and in test [6] was inactive. Also, the call in test [12] and in test [13] was inactive. The AC50 in test [11] is 1.8 µM (active).
